Measured values published in PubChem BioAssay (Tox21).
Unmarked numbers belong to inactive results. Records with an inconclusive call do not appear. Entries that show only a call come without a potency. Calls of active or inactive are those of the source. Unless noted, the call rests on the fitted dose curve; in most records, active means well fitted curve in the direction sought with a large enough effect in the repeat runs; inconclusive means weak or mixed curves; inactive means no such curve, though single readings can be large; an effect the other way counts as inactive or inconclusive.

Tests used:
[1] = qHTS assay for small molecule agonists of the p53 signaling pathway (AID 651631; calls by dose curve; further: nearly all actives have a fitted effect of over 15% in size; further: potency means the concentration at half of the fitted maximal effect)
Procedure, shortened: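 Beta-lactamase reporter activity under p53 response elements was quantified in HCT-116 cells by FRET fluorescence, following 16 h incubation with test compounds at 37 °C and 2 h substrate development at room temperature.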

[2] = qHTS assay for small molecules that induce genotoxicity in human embryonic kidney cells expressing luciferase-tagged ATAD5 (AID 651632); further: nearly all actives have a fitted effect of over 15% in size; further: potency means the concentration at half of the fitted maximal effect
Procedure, shortened: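 Test compounds were delivered by pin tool onto HEK293T reporter cells (2,000/well) expressing ATAD5 fused to luciferase. After 16 hr at 37C, 5% CO2, Amplite was added for 30 min at room temperature and luminescence was measured.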

[3] = qHTS assay for small molecules that induce genotoxicity in human embryonic kidney cells expressing luciferase-tagged ATAD5 - cell viability (AID 651634; calls by dose curve; further: nearly all actives have a fitted effect of over 25% in size)
Procedure, shortened: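 Quantitative high-throughput format. HEK293T cells expressing ATAD5 fused to luciferase were plated at 2,000 cells/well and treated 15.5 hr with compound versus DMSO. Viability was determined by fluorescent live-cell protease substrate, 30 min at 37C.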

[4] = qHTS assay for small molecule disruptors of the mitochondrial membrane potential - cell viability (AID 720634; calls by dose curve;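 further: human HepG2 liver cancer cells; series mostly up to about 83 µM; nearly all actives have a fitted effect of over 20% in size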)
Procedure, shortened: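 Same-well counter-screen: following the MMP dye addition, CellTiter-Glo was added to 1 hr compound-treated HepG2 cells and luminescence read after 30 min at room temperature.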

[5] = qHTS assay to test for compound auto fluorescence at 590 nm (red) in HepG2 cells (AID 720674)
Procedure, shortened: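 Seeding: 2,000 HepG2 cells/well, MEM/10% FBS, overnight 37 C. Dosing: compound vs DMSO. Incubation: 1 hr, 37 C, 5% CO2. Read: fluorescence 540 ex/590 em, Rose Bengal sodium as red reference.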

[6] = qHTS assay to test for compound auto fluorescence at 535 nm (green) in HepG2 cells (AID 720675)
[7] = qHTS assay to test for compound auto fluorescence at 460 nm (blue) in HEK293 cells (AID 720678)
Procedure, shortened: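 Measured: blue fluorescence (Ex 405/Em 460 nm) of compound-treated HEK293 cells, incubated overnight at 37C with 5% CO2 and scaled to triamterene equivalents.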

[8] = qHTS assay to test for compound auto fluorescence at 590 nm (red) in HEK293 cells (AID 720679)
Procedure, shortened: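 Using HEK293 cells at 2,000 per well, the screen added 23 nL of each compound after cell attachment and incubated overnight (37C, 5% CO2). The plate reader then captured red-label fluorescence, Ex/Em 540/590nm.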

[9] = qHTS assay to test for compound auto fluorescence at 460 nm (blue) in HEK293 cell free culture (AID 720681)
Procedure, shortened: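 Compounds were added to cell-free DMEM with 10% FBS and fluorescence read directly. The blue channel used 405 nm excitation and 460 nm emission, with triamterene as the reference fluorophore.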

[10] = qHTS assay to test for compound auto fluorescence at 535 nm (green) in HEK293 cell free culture (AID 720682)
Procedure, shortened: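 Each library compound, or DMSO control, is added by pintool to medium alone, comprising DMEM and 10% FBS. Emission at 535 nm following 485 nm excitation is quantified against fluorescein.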

[11] = qHTS assay to test for compound auto fluorescence at 590 nm (red) in HEK293 cell free culture (AID 720683)
Procedure, shortened: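 Cell-free wells of DMEM with 10% FBS received compound, and intrinsic fluorescence was read at excitation/emission 540/590 nm. Values expressed as equivalence to Rose Bengal sodium.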

[12] = qHTS assay to test for compound auto fluorescence at 590 nm (red) in HepG2 cell free culture (AID 720684)
Procedure, shortened: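 Rose Bengal sodium served as the reference for red signal. Test compounds were dispensed into serum-containing MEM (10% FBS) without cells, and plates were read at 540/590 nm.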

[13] = qHTS assay to test for compound auto fluorescence at 460 nm (blue) in HepG2 cell free culture (AID 720685)
Procedure, shortened: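 Cell-free plates of MEM plus 10% FBS received 23 nL compound or DMSO vehicle; blue-channel (405/460 nm) intensity scored against triamterene as reference fluorophore.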

[14] = qHTS assay to test for compound auto fluorescence at 535 nm (green) in HepG2 cell free culture (AID 720686)
[15] = qHTS assay to test for compound auto fluorescence at 460 nm (blue) in HepG2 cells (AID 720687)
Procedure, shortened: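 HepG2 cells in MEM with 10% FBS, attached overnight at 37 C, were exposed to compound or DMSO for 1 hr at 37 C, 5% CO2. Blue fluorescence was read at 405/460 nm, with triamterene as reference fluorophore.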

[16] = qHTS assay for small molecule disruptors of the mitochondrial membrane potential (AID 720635); further: potency means the concentration at half of the fitted maximal effect
Procedure, shortened: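 HepG2 cells exposed to compound 1 hr at 37C, then Mito-MPS dye 30 min. Ratio read of aggregate (540/590 nm) versus monomer (490/535 nm) fluorescence.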

[17] = qHTS assay to test for compound auto fluorescence at 535 nm (green) in HEK293 cells (AID 720680)
[18] = molecular target: Glucocorticoid receptor (Homo sapiens) (UniProt P04150); assay: qHTS assay to identify small molecule agonists of the glucocorticoid receptor (GR) signaling pathway (AID 720691; active means well fitted activation curve with a large enough effect in the signal ratio in the repeat runs, not every such curve was filed as active; the % refers to the signal ratio)
Sequence of Glucocorticoid receptor (Homo sapiens) (P04150 whole entry, looked up): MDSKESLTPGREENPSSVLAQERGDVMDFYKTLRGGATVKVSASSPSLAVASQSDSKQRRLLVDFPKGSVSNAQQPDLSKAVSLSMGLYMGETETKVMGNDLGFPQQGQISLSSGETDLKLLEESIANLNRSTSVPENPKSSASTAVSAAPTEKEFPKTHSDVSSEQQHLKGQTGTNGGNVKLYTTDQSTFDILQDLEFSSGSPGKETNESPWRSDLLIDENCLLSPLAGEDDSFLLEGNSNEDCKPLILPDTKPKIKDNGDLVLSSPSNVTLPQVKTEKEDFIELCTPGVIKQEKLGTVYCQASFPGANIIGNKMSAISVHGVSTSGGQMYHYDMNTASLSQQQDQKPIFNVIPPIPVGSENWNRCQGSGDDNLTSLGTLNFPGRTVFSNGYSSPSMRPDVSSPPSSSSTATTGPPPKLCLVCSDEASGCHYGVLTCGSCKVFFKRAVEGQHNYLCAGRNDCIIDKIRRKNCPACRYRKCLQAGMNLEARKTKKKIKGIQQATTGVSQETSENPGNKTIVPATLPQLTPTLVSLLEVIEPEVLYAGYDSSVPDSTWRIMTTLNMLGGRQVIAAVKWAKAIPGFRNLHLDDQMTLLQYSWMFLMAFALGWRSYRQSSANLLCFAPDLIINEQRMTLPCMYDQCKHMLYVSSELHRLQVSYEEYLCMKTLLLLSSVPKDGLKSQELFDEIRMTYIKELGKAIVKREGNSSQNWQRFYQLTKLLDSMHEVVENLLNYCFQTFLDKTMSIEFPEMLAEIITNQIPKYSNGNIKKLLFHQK
Procedure, shortened: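 A HeLa cervical cancer line expressing GR and a glucocorticoid response element-driven beta-lactamase gene is treated with compounds for 18 h; LiveBLAzer B/G FRET substrate is then applied and fluorescence read.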

[19] = molecular target: Glucocorticoid receptor (Homo sapiens) (UniProt P04150); assay: qHTS assay to identify small molecule antagonists of the glucocorticoid receptor (GR) signaling pathway (AID 720692; active means well fitted inhibition curve with a large enough effect in the signal ratio in the repeat runs, not every such curve was filed as active; the % refers to the signal ratio)
Procedure, shortened: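 GRE-bla HeLa line, dex-stimulated (5 nM final). Compound exposure 18 h, 37 C. Beta-lactamase FRET read after 2 h RT substrate.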

[20] = qHTS assay for small molecule agonists of the p53 signaling pathway - cell viability (AID 651633; calls by dose curve;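 further: p53RE-bla HCT reporter cells with a stable beta-lactamase p53 reporter; series mostly up to about 83 µM; nearly all actives have a fitted effect of over 30% in size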)
Procedure, shortened: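 p53RE-bla cells were treated with compound for 16 hours at 37 C. Cytotoxicity was then measured as CellTiter-Glo luminescence after 30 min at room temperature.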

SMILES | Potency [1] | Potency [2] | Potency [3] | Potency [4] | outcome [5] | outcome [6] | Potency [7] | outcome [8] | Potency [9] | outcome [10] | outcome [11] | outcome [12] | outcome [13] | outcome [14] | outcome [15] | Potency [16] | outcome [17] | Potency [18] | Potency [19] | Potency [20]
CCCCOC(=O)CC#N | inactive | inactive | inactive | inactive | inactive | inactive | inactive | inactive | inactive | inactive | inactive | inactive | inactive | inactive | inactive | – | – | – | – | –
CC(O)C(C)O (configuration not stated) | inactive | inactive | inactive | inactive | inactive | inactive | inactive | inactive | inactive | inactive | inactive | inactive | inactive | inactive | inactive | inactive | inactive | inactive | inactive | –
CC(CCl)OC(C)CCl (configuration not stated) | inactive | inactive | inactive | inactive | inactive | inactive | inactive | inactive | inactive | – | inactive | inactive | inactive | inactive | inactive | inactive | inactive | inactive | inactive | –
COc1ccc(/C=C/S(=O)(=O)NC(=O)c2ccc(C)cc2Cl)cc1 | 30.6 µM (active) | 21.7 µM (active) | inactive | inactive | inactive | inactive | inactive | inactive | inactive | – | inactive | inactive | inactive | inactive | inactive | – | inactive | – | – | –
O=C(Nc1ccc2c(c1)Cc1ccccc1-2)C(F)(F)F | inactive | inactive | inactive | – | inactive | inactive | inactive | inactive | inactive | inactive | inactive | inactive | inactive | inactive | inactive | 17.2 µM (active) | inactive | inactive | inactive | –
N#CCCCC(C#N)CCC#N (configuration not stated) | inactive | inactive | inactive | inactive | – | inactive | inactive | inactive | inactive | – | inactive | inactive | inactive | inactive | inactive | inactive | inactive | – | – | –
CCCCOc1ccc(N)cc1 | inactive | inactive | inactive | inactive | inactive | inactive | inactive | inactive | inactive | inactive | inactive | inactive | inactive | inactive | inactive | – | inactive | inactive | – | –
CC(=O)Nc1ccccc1O | inactive | – | inactive | inactive | inactive | inactive | inactive | inactive | inactive | inactive | inactive | inactive | inactive | inactive | inactive | – | inactive | – | – | inactive
CCCCCO | inactive | inactive | – | inactive | inactive | inactive | inactive | inactive | inactive | inactive | inactive | inactive | inactive | inactive | inactive | – | inactive | inactive | – | –
CC(C)Cc1nccs1 | inactive | inactive | – | – | – | inactive | inactive | inactive | inactive | inactive | inactive | inactive | inactive | inactive | inactive | – | inactive | – | – | –
O=C(O)COCC(=O)O | inactive | inactive | – | inactive | inactive | inactive | inactive | inactive | inactive | inactive | inactive | – | inactive | inactive | inactive | – | inactive | inactive | inactive | –
Cc1cccc(C)c1NC(=O)CN1CCCC1 | inactive | inactive | inactive | – | inactive | inactive | inactive | inactive | inactive | – | inactive | – | inactive | inactive | inactive | – | – | inactive | – | –
CCCC(=O)OCCC(C)C | inactive | inactive | inactive | – | inactive | inactive | inactive | inactive | inactive | – | – | inactive | inactive | inactive | inactive | – | inactive | inactive | – | –
CCCCCCCCCCCC(=O)OCC | inactive | inactive | inactive | inactive | inactive | inactive | inactive | inactive | inactive | inactive | inactive | – | inactive | inactive | inactive | – | inactive | inactive | – | –
O=[N+]([O-])c1cccc(I)c1 | inactive | inactive | inactive | inactive | inactive | inactive | inactive | inactive | inactive | inactive | – | inactive | inactive | inactive | inactive | inactive | inactive | inactive | inactive | –
COc1cc(CNC(=O)CCCC/C=C/C(C)C)ccc1O | inactive | inactive | inactive | inactive | inactive | inactive | inactive | inactive | inactive | inactive | inactive | inactive | inactive | inactive | inactive | – | inactive | inactive | inactive | –
